# Screening data: PubChem, National Center for Advancing Translational Sciences (NCATS)
# Compounds with a hit are over-represented: about 9.2% of the library has one in this group of screens.
# KDM4E inh = qHTS Assay for Inhibitors of Human Jumonji Domain Containing 2E (JMJD2E) | Lysine-specific demethylase 4E (Homo sapiens), B2RXH2 | AID 2147, 2009 | JMJD2E catalytic domain, FDH-coupled NADH fluorescence (FDH is formaldehyde dehydrogenase) | hit rate 1.6% among 230,000 | Potency, µM (titrated, usually from 57.1 µM), inactives show at the highest dose activity change, negative = inhibition, hits mostly inhibitors;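 also: 0% = wells with enzyme and -100% = buffer wells without enzyme; nearly all actives have a fitted effect of over 50% in size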
# HTT cytoprotect = qHTS Multiplex Assay to Identify Dual Action Probes in a Cell Model of Huntington: Cytoprotection (ATP); AID 1471, 2008; Potency, µM (titrated, usually from 56.4 µM), for the others: cytoprotection (ATP increase), hits mostly activators; PC12 HTT-Q103 induced, cytoprotection, ATP luminescence, 40 h; hit rate 0.14% among 230,000; active = well fitted curve in the direction sought with a large enough effect; inconclusive = small, poorly fitted or top-dose-only effect, or another doubt; inactive = no such curve, though single readings can be large; an effect the other way counts as inactive or inconclusive; also: % of control where 0% means no effect; nearly all actives have a fitted effect of over 45% in size
#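 Readout: ATPlite luminescence (ATP level). Model: stable PC12, inducible Htt exon1 Q103-GFP. Inducer: tebufenozide, 100 nM final. Compounds: dose series. No G418 in medium.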
# Lamin A splicing = qHTS Assay for Modulators of Lamin A Splicing. HeLa LMNA splicing GFP/RFP minigene ratio, 48 h. Potency, µM (titrated, usually from 46.1 µM), for the others: at the top dose ratio change, negative = inhibition, actives largely listed as inhibitors. hit rate 0.01% among 200,000; active = well fitted inhibition curve with a large enough effect in the signal ratio, with a control signal flat, not every such curve was filed as active; inconclusive = small, poorly fitted or top-dose-only effect, or effect the other way, or a change in a side signal; the % refers to the signal ratio; also: % is scaled to controls: 0 for no effect and ±100 for the full control effect
#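 S3 HeLa stable clones carrying a lamin A-EGFP splicing minigene plus DsRed2 were seeded at 600 cells/well in Opti-MEM with 2% FBS, pin-dosed and incubated 48 h at 37°C. Acumen cytometry (488 nm) gave the GFP/RFP total-intensity ratio.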
# HPGD inh = qHTS Assay for Inhibitors of HPGD (15-Hydroxyprostaglandin Dehydrogenase) | 15-hydroxyprostaglandin dehydrogenase [NAD(+)] (Homo sapiens), P15428 | purified HPGD, NADH fluorescence kinetic, PGE2 substrate | Potency, µM, without a hit: at the top dose activity change, negative = inhibition, hits mostly inhibitors | hit rate 4.3% among 150,000; also: % is scaled to controls: 0 for no effect and ±100 for the full control effect
# Target sequence (P15428 whole entry, looked up): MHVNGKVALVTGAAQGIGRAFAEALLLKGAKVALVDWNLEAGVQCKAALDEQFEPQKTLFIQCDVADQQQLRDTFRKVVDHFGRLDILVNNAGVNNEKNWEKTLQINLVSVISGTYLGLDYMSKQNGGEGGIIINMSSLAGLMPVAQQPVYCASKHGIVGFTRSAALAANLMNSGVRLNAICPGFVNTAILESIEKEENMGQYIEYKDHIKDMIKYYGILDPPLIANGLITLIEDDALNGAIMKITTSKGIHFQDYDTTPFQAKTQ
#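 20 nM HPGD preincubated 15 min at room temperature with compound in 50 mM Tris-HCl pH 8, 0.01% Tween 20. Started with 1 mM NAD+ and 30 uM prostaglandin E2; NADH fluorescence (360/450 nm) read 5 times over 30-s intervals, last minus first.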
# ALDH1A1 inh = qHTS Assay for Inhibitors of Aldehyde Dehydrogenase 1 (ALDH1A1) | Purified ALDH1A1, NADH fluorescence, propionaldehyde substrate | Potency, µM (top dose mostly 75.3 µM), inactives show top-dose activity, negative = inhibition, usual class: inhibitors | hit rate 7.3% among 220,000 | Aldehyde dehydrogenase 1A1 (Homo sapiens), P00352;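 also: plate controls were no enzyme wells and a reference inhibitor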
# Target sequence (P00352 whole entry, looked up): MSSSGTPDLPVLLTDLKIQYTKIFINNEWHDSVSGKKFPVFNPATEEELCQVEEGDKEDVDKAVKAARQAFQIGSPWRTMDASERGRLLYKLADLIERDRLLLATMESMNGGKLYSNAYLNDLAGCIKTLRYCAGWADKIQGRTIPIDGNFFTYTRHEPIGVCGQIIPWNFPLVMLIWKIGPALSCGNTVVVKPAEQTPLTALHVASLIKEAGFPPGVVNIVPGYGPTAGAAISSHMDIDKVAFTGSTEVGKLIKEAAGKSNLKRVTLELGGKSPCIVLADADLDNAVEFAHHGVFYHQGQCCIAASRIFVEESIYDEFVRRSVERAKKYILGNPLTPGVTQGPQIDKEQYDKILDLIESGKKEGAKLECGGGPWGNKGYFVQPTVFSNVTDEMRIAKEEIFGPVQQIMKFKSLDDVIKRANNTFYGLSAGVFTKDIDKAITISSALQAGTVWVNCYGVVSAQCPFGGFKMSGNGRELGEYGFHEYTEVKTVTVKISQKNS
# HTT aggregate = qHTS Multiplex Assay to Identify Dual Action Probes in a Cell Model of Huntington: Aggregate Formation (GFP); hit rate 1.1% among 220,000; Potency, µM (highest dose often 46.1 µM), without a hit: at the top dose activity change, negative = inhibition, actives largely listed as inhibitors; PC12 HttQ103-GFP aggregates, Acumen cytometry, 40 h; AID 1688, 2009; active = well fitted curve in the direction sought with a large enough effect; inconclusive = small, poorly fitted or top-dose-only effect, or another doubt; inactive = no such curve, though single readings can be large; an effect the other way counts as inactive or inconclusive; also: % is scaled to controls: 0 for no effect and ±100 for the full control effect; nearly all actives have a fitted effect of over 60% in size
#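 Ecdysone-promoter PC12 model expressing HTT exon 1 Q103 fused to GFP, induced by tebufenozide at 100 nM final. Compounds titrated; aggregates sized 1–25 µm scored on a 488 nm laser cytometer.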
# * hit, by the source's call; ? = inconclusive; . = no result given; [ ] = remark or other dose. Unless noted, calls follow the shape of the dose curve; as a rule, active = well fitted inhibition curve with a large enough effect (not every such curve was filed as active); inconclusive = small, poorly fitted or top-dose-only effect, or another doubt; inactive = no such curve, though single readings can be large or run the other way. Potency is read from the fitted curve at half-maximal effect.
SMILES,KDM4E inh,HTT cytoprotect,Lamin A splicing,HPGD inh,ALDH1A1 inh,HTT aggregate
CSc1ccccc1NC(=O)c1ccc(Cl)s1,-3%,-7%,-8%,20µM*,?,-2%
COCCn1c(C)cc(C(=O)CSc2nc3ccccc3c(=O)[nH]2)c1C,-2%,19%[10 µM],?,16µM*,7%,-29%
OB(O)c1cc2ccccc2s1,13%,-54%,.,-10%,5%,.
CCOc1ccc(/C=C/C2=Cc3c(sc(NC(=O)CSc4n[nH]c(N)n4)c3C#N)C(C)(C)C2)cc1,-2%,-104%,?,?,25µM*,?
COc1ccc(N/C=C2/Sc3ccccc3NC2=O)cc1,-3%,.,.,.,4µM*,?
CCOC(=O)c1cn(CC)c2ccc(S(=O)(=O)N3CCC(C)CC3)cc2c1=O,-7%,-18%[0.074 µM],2%,16µM*,-12%,-7%
O=C1NCCCC1C(=O)N1CCCCC1 (centres undefined),4%,-27%,-4%[46 µM],.,-2%,10%
CCN1CCN(C(=O)C2CCN(C(=O)c3cc4sccc4n3CC)CC2)CC1,-5%,5%,-8%,-16%,-9%,-5%
COC(=O)c1sccc1NC(=O)CSc1ccccc1NC(=O)CNC(C)C,15%,-6%,-9%[46 µM],.,3.5µM*,15%
O=C(NCCCN1CCOCC1)c1ccc(Cl)cc1,.,32%,.,.,.,30%
O=C(NCCO)C1CCN(C(=O)c2ccc(-c3ccccc3)cc2)CC1,-9%,-8%[10 µM],?,.,-6%,-12%[9.22 µM]
N#Cc1c(SCC(=O)O)nc(-c2ccccc2)c2c1CCCC2,1%,-22%,7%,.,18µM*,?
O=C(O)c1ccc2c(c1)C1C=CCC1C(c1ccncc1)N2 (centres undefined),14µM*,18%[10 µM],.,.,.,-27%[9.22 µM]
Clc1ccc2[nH]cc(-c3nnnn3-c3ccc4ccccc4c3)c2c1,16%,19%[10 µM],8%,-23%,9.5µM*,-11%
CC(C)(C)OC(=O)NCCCC[C@H](NC(=O)c1[nH]cnc1C(=O)Nc1ccccc1)C(=O)OC(C)(C)C,-1%,-7%[10 µM],.,.,.,-24%[9.22 µM]
O=C(c1ccco1)N1CCN(S(=O)(=O)c2ccc(Br)s2)CC1,-7%,7%,-11%,?,8.9µM*,-2%
CCN(C(=O)COC(=O)c1cc(-c2cccc3ccccc23)nc2ccccc12)C1CCS(=O)(=O)C1 (centres undefined),?,-14%[1.9 µM],-18%,?,?,-12%
CCOC(=O)C1=C(C)OC(N)=C(C#N)C1c1cc2c(cc1[N+](=O)[O-])OCO2 (centres undefined),?,?,?,.,?,-10%
Cc1ccccc1NS(=O)(=O)c1nnc(NC(=O)c2ccccc2C)s1,.,.,17%[46 µM],.,.,.
COC(=O)c1cn[nH]c1NC(=S)Nc1ccc(Cl)c(Cl)c1,2%,1%,?,-24%,?,-3%[1.84 µM]
O=C(Nc1nnc(-c2ccccc2Cl)o1)c1ccc(S(=O)(=O)N2CCCCCC2)cc1,-9%,-65%,?,-12%,12%,10µM*
COc1cccc(OCC(=O)NNC(=S)Nc2ccc(Cl)cc2Cl)c1,-16%,5%,.,.,2µM*,17%
COc1cc(NC2c3ncccc3C(=O)N2Cc2ccco2)cc(OC)c1OC (centres undefined),-25%,-15%,.,.,-8%,3%
Cc1ccc(C)c(NC(=S)NNC(=O)c2sccc2C)c1,3%,-4%,7%,-11%,-2%,-17%
CN(Cc1cnccn1)Cc1nc(Cc2ccccc2Cl)no1,-6%,-11%[10 µM],.,.,-6%,-10%[9.22 µM]
SMILES,KDM4E inh,HTT cytoprotect,Lamin A splicing,HPGD inh,ALDH1A1 inh,HTT aggregate
O=S(=O)(Nc1cccc(S(=O)(=O)N2CCCCCC2)c1)c1ccccc1,-9%,6%[10 µM],.,.,2µM*,10%[9.22 µM]
NC(=O)CS(=O)C[C@H](N)C(=O)O (some centres undefined),.,0%[10 µM],.,-4%,-3%[13.5 µM],.
O=C(Cc1ccc(F)cc1)Nc1cccc(-c2cn3c(n2)SCC3)c1,-12%,-33%,?,.,0%,-6%
Cc1noc(C)c1COC(=O)c1cc(F)c(F)cc1Cl,4%,-10%[0.074 µM],10%,-10%,3%,0%
Cc1ccc(-n2c(N)c(C(N)=O)sc2=S)cc1,-21%,-41%,5%,7.9µM*,4.5µM*,-3%
COCCCNC(=O)C1CCN(C(=O)c2cc3sccc3n2Cc2ccc(F)cc2)CC1,-5%,7%[10 µM],-4%,-1%,10µM*,-2%
Cn1cc(CN2CCc3c([nH]c4ccccc34)C2C2CCCCC2)cn1 (centres undefined),20µM*,2%[10 µM],-1%[46 µM],.,13µM*,15%[9.22 µM]
CCSC1=C(C#N)C(c2cccc(O)c2)CC(=O)N1 (centres undefined),-5%,-16%,4%,-13%,-3%,-2%
CCN(Cc1ccccc1)S(=O)(=O)c1ccc(C(=O)Nc2nnc(-c3ccccc3OC)o2)cc1,?,6%[10 µM],?,-20%,?,22µM*
Cc1cccc(-c2nc(C)c(CCNC(=O)c3cccs3)s2)c1,.,.,10%[46 µM],.,.,.
O=C(NC(=S)NCCC1=CCCCC1)c1cccnc1,-9%,1%[10 µM],-5%[46 µM],.,14µM*,12%[9.22 µM]
O=S(=O)(Nc1cccc(CO)c1)c1cccs1,2%,12%[10 µM],13%[46 µM],.,?,1%[9.22 µM]
CNC[C@@H](SC)c1ccc(O)c(O)c1,.,14%[10 µM],.,2%,9%[13.5 µM],.
N#Cc1c(NC(=O)CSc2nnc(-c3ccncc3)n2CC2CCCO2)sc2c1CCCC2 (centres undefined),2%,-15%,?,-7%,?,12%
COc1ccc(-c2nc3c(c4c2C[C@H](c2ccccc2)OC4)CN(C(=O)NCCc2c[nH]c4ccccc24)CC3)c(C)c1,3%[11.4 µM],-7%[10 µM],5%[9.22 µM],-4%,0%[13.5 µM],.
Cc1ccc(C(=O)Nc2ccccc2C(=O)O)cc1NC(=O)COc1c(C)cccc1C,10%,-15%[10 µM],10%[46 µM],.,8.9µM*,10%
Cc1ccc(NC2=C(NCCO)C(=O)c3ccccc3C2=O)cc1,?,3%[10 µM],?,-3%,22µM*,-16%
Cc1ccc2c(=O)cc(CSc3ncn[nH]3)[nH]c2c1C,.,.,-1%[46 µM],.,.,.
COC(=O)c1ccc(N2CCOCC2)c(F)c1,3%,-3%,-10%,-2%,10%,11%
CC1CCc2c(sc(NC(=O)CSc3nnc(-c4ccccc4)o3)c2C#N)C1 (centres undefined),-12%,14%[1.9 µM],-20%,-2%,-10%,21%
